Bioassay records (PubChem)
The list is not random: actives were taken first. Their share in the collection is about 4.7%.
D1 antagonist – human D1 dopamine receptor antagonism; P21728; HEK293 TREx D1 cells, calcium flux, dopamine EC80; active compounds read low; activity change, negative = inhibition, % at 10 µM; hit rate 3.2% among 360,000; AID 504652; in the data active means activity change below about -30%; further: on the % scale 0 is the no-effect control and ±100 the full control effect
Target sequence (P21728 whole entry, looked up): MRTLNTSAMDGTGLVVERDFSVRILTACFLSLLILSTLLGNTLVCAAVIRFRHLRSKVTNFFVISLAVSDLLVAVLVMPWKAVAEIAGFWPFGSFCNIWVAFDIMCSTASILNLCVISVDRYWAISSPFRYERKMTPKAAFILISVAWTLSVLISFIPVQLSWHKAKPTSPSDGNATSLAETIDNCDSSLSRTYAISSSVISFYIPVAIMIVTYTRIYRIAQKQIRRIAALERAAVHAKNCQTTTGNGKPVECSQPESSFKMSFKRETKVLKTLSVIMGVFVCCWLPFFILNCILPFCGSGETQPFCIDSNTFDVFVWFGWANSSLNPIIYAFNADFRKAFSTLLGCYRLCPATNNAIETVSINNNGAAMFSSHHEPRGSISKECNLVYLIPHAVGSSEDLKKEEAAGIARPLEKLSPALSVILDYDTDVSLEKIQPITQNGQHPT
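Inducible Hek293 Trex D1 cells (tetracycline, overnight, 30 C). Calcium dye 30–90 min RT. Antagonist mode: EC80 dopamine added after 180 s compound read.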
D1 agonist – activates the human D1 dopamine receptor; P21728; HEK293 T-REx D1 cells, calcium flux, agonist mode; activation, % at 2 µM; hit rate 1% among 360,000; further: 0% is about no effect
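Agonism was scored from calcium flux recorded over 180 s (1 read/s) after pintool compound addition, following a 10-cycle baseline. Cells were inducible force-coupled HEK293 TREx D1, plated overnight at 30 C and loaded with no-wash calcium dye.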
TRHR ag – agonists of human TRH receptor; TRHR cells, calcium flux fluo-8, FDSS agonist mode; hit rate 0.18% among 360,000; P34981; activation, % at 2 µM; further: 0% is about no effect
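Read-out: compound-evoked intracellular calcium rise in TRHR cells, fluo-8 dye, kinetic FDSS fluorescence at 1 s/cycle following a 10-cycle baseline. Cells cultured overnight before dye loading (30 min–1.5 h, RT).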
TRHR enhancer – TRH receptor (human) allosteric enhancement; P34981; TRHR cells, fluo-8 calcium fluorescence, EC20 TRH enhancement; enhancement, % at 2 µM; hit rate 0.66% among 360,000; AID 493056; in the data active means enhancement above about 30%; further: 0% is about no effect
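TRHR-expressing cells loaded with fluo-8 calcium dye were read kinetically (ex 480/em 530) during compound addition, then stimulated with an EC20 of TRH (10 nM final). Enhancement of the Gq-mediated intracellular calcium response was scored.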
D1 PAM – enhances dopamine response at the human D1 receptor; HEK293 TREx D1 cells, calcium flux, dopamine EC20 potentiation; potentiation, % at 10 µM; hit rate 0.036% among 360,000; AID 504651; in the data active means potentiation above about 30%; further: 0% is about no effect
* hit, by the source's call; . = not tested or not shown. Unless noted, no stated cut-off is given here; in the data, active means activation above about 30%; inactive means the rest.

SMILES | D1 antagonist | D1 agonist | TRHR ag | TRHR enhancer | D1 PAM
COc1cc(/C=N/NC(=O)CCN2CCCCC2)ccc1O | 14.4 | 1.7 | 1.5 | 34.4* | 3.9
Cc1ccccc1C(=O)Nc1ccnn1C1CCN(Cc2c(C)n(C)c3ccccc23)CC1 | -34.4* | 12.2 | 0.5 | 10.5 | -2.6
Cc1ccc(CNc2oc(-c3ccco3)nc2C#N)cc1 | -37.1* | 2.2 | 2.2 | -9.5 | -6.7
CSc1ccc(Cn2nnc(C(=O)NCc3ccccc3)c2N)cc1 | -4.1 | 49.1* | 3.4 | -4.3 | 6.8
Cc1ccc(SCc2nc(-c3ccc(C(=O)NCc4ccccc4Cl)cc3)oc2C)cc1 | 6.7 | 4.5 | 1.1 | 4.0 | -1.4
Cc1cccc2cc3c(N)c(C(=O)N4CCOCC4)sc3nc12 | -11.1 | 48.7* | -0.3 | 0.9 | -0.3
COc1ccc(OCC(O)Cn2c(=N)n(Cc3ccccc3)c3ccccc32)cc1 (configuration not stated) | -46.0* | 48.4* | 0.9 | -1.4 | -19.7
CCOc1ccc(-c2nc(CNC(=O)NC3CCCCC3)c(C)o2)cc1 | -4.7 | 0.0 | -1.9 | 3.1 | 0.3
COc1cccc(CNC(=O)Cn2cc3c(n2)-c2c(oc(C(=O)N4CCCC4)c2C)CC3)c1OC | 7.1 | 0.8 | -0.5 | 7.0 | 3.6
CCc1ccc(CN2CCC(n3nccc3NC(=O)c3ccccc3C)CC2)cc1 | -6.3 | 15.3 | 1.8 | 8.3 | -3.5
CCN(CC)C(=O)c1ccc(Cn2cc([N+](=O)[O-])cn2)o1 | -36.8* | 6.5 | -0.4 | 12.3 | -0.7
Cc1cc(C)c2nc(SC(C)C(=O)NCC(=O)Nc3ccc(F)c(F)c3F)cc(C)c2c1 (configuration not stated) | -6.8 | 3.5 | -1.7 | -5.3 | 26.9
N#CCC(N)=C(C#N)C#N | 8.9 | 80.2* | 38.3* | -8.2 | 7.5
CN(C)c1ccc(CN(Cc2ccco2)C(=O)COc2ccc(F)cc2)cc1 | -8.9 | -1.5 | -1.4 | 7.0 | 1.7
COc1ccc(C[C@H]2CN3C(=NC[C@@H]3Cc3ccc(O)cc3)N2C[C@H](C)NC(=O)c2ccc(C)c(Br)c2)cc1 | -41.6* | 1.8 | -1.1 | -6.0 | -9.4
COc1cc(C(=O)NCc2nc3cccnc3n2Cc2ccc(C)cc2)cc(OC)c1OC | 7.2 | 0.3 | -0.3 | -2.5 | -3.7
CCOc1ccc(N(CC)C(=O)Cn2cnc3sc(C)c(S(=O)(=O)N4CCN(c5ncccn5)CC4)c3c2=O)cc1 | 0.5 | -1.8 | -1.3 | 7.8 | 0.3
CCCC1=NN2C(=N)/C(=C\c3cc(C)n(Cc4ccccc4)c3C)C(=O)N=C2S1 | -36.7* | 149.9* | 0.3 | -1.0 | 1.4
COC(=O)/C=C(\C)N=Nc1c(O)[nH]c2ccccc12 | 26.0 | 143.6* | 8.2 | -6.0 | -4.0
Cc1ccc2c(Sc3ccc(Cl)cc3)c(C(=O)N3CCC(C)CC3)[nH]c2c1 | -24.0 | 2.9 | 0.7 | 2.3 | 0.8
CCOC(=O)C1CCCN(c2c(C(=O)c3ccc(C)cc3)cnc3ccc(OCC)cc23)C1 (configuration not stated) | 14.9 | -0.9 | 1.1 | -3.2 | 0.9
CC1(C)C2CCC1(C)C(OCC[N+](C)(C)CC(=O)OC1CCCCC1)C2 (configuration not stated) | -65.9* | 0.9 | -0.4 | 16.3 | -3.1
O=C(Nc1nc2c(s1)CN(Cc1ccccc1)CC2)c1cccc(S(=O)(=O)N2CCc3ccccc32)c1 | -2.8 | 73.1* | 45.8* | -5.2 | -10.2
CC(C)(C)NC(=O)CN(C(=O)CCN1CCCc2ccccc21)C(C)(C)C | 4.5 | 1.4 | -0.2 | -0.2 | -0.6
COc1cccc(Cc2nc3ccccc3nc2SCC(=O)NCc2ccc(C)cc2)c1 | -12.6 | 11.8 | 1.6 | -6.1 | -0.1
SMILES | D1 antagonist | D1 agonist | TRHR ag | TRHR enhancer | D1 PAM
COc1ccc(N2C(=O)c3ccccc3NC2c2ccc(OC)c(Cn3cc([N+](=O)[O-])cn3)c2)cc1 (configuration not stated) | -38.0* | 0.4 | -0.7 | -1.2 | -9.3
COc1cccc(N2CCN(c3c4c(nc5ncnn35)CCC4)CC2)c1 | -30.4* | 4.9 | -0.3 | -7.4 | -7.0
COc1ccc(C(=O)Nc2cccc(-c3cn4ccsc4n3)c2)c(OC)c1 | -17.3 | 0.0 | -0.4 | 5.0 | -3.2
COc1ccc(C(=O)NCC(C)(C)SCc2c(C)cc(C)cc2C)cc1 | -60.6* | 56.4* | -1.7 | -2.6 | 7.3
Cc1ccc(S(=O)(=O)c2nnn3c2nc(N2CCC(C(N)=O)CC2)c2cc(Cl)ccc23)cc1C | -33.2* | 2.5 | 0.1 | -4.2 | -5.8
COc1ccc(-c2cc(C(=O)N3CC4(C)CC3CC(C)(C)C4)no2)cc1OC (configuration not stated) | 8.2 | 4.4 | 0.1 | 1.3 | 1.0
Cc1cc(C)cc(Nc2cc(C)nc3nc(-c4ccco4)nn23)c1 | -39.4* | 2.8 | -0.3 | 0.4 | 0.0
Cc1ccc(OCCCCn2c(-c3ccc(Cl)cc3)nc3ccccc3c2=O)cc1 | -3.5 | 2.5 | -0.2 | 12.1 | -1.7
Cc1ccc(Nc2sc(C(=O)c3ccccc3)c(N)c2S(=O)(=O)c2ccccc2)cc1Cl | -21.8 | 16.7 | 1.2 | 0.4 | -1.7
CCN1CCN(C(=O)CCCCCn2c(=O)[nH]c3cc(C(=O)OC)ccc3c2=O)CC1 | -9.1 | 1.1 | 0.0 | -0.9 | -4.2
O=C(c1cccs1)N1CCc2ccccc21 | -6.1 | 5.1 | -2.4 | -1.0 | -0.1
Cc1ccc(S(=O)(=O)N(C)C)cc1NC(=O)COC(=O)c1ccc2ccccc2n1 | -55.2* | 0.1 | -0.2 | 5.6 | 0.7
Nc1nc2ccc(N3CCOCC3)cc2s1 | -33.8* | 1.4 | -0.3 | 0.8 | -3.0
CCc1cc2c(cc3c(=O)n(CC(=O)NCc4cc(Br)ccc4OC)ncn32)s1 | 5.4 | 2.5 | -0.4 | 3.1 | -4.7
CCN1CCCC1CN=Cc1c(O)n(-c2ccccc2)c(=O)c2ccccc12 (configuration not stated) | -78.0* | 1.3 | -0.2 | 9.0 | -7.8
CCC(C)NC(=O)c1ccc(CS(=O)(=O)c2ccc(OC)cc2)o1 (configuration not stated) | -37.8* | -0.6 | -0.1 | -6.1 | 7.5
Clc1ccccc1OCc1nc(-c2ccc(Br)o2)no1 | -40.9* | 11.4 | 0.4 | -8.2 | .
O=C(Nc1nnc(C2=COCCO2)o1)c1ccc(Cl)cc1 | -21.5 | -0.5 | -0.1 | 11.8 | 5.1
